PubChem BioAssay (NCATS)
Inconclusive results are not listed. Unmarked numbers belong to inactive results. Activity calls are given as the source filed them. Calls come from the whole dose curve; as a rule, active = well fitted inhibition curve with a large enough effect in the repeat runs; inconclusive = weak or mixed curves; inactive = flat fitted curve, though single readings scatter.

Target: Cytochrome P450 2D6 (Homo sapiens) (UniProt P10635)
Assay: Cytochrome P450 family 2 subfamily D member 6 (CYP2D6) small molecule antagonists: luciferase biochemical (cell-free) qHTS assay (AID 1645840); note: nearly all actives have a fitted effect of over 55% in size
Details: P450-Glo CYP2D6 enzyme, luciferin luminescence, 1 h; series mostly up to 57.4 µM; activity change, negative = inhibition: at the top concentration
Procedure, shortened: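 P450-Glo luminescent screen: recombinant CYP2D6 enzyme–proluciferin substrate mix preincubated with compound 10 min at room temperature, then NADPH regeneration added for 1 h at room temperature. Detection reagent added for 20 min; luciferin light read as relative luminescence units.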
% is set by controls: 0 for no effect and ±100 for the full control effect; potency is the fitted concentration of half-maximal effect.

Chain of Cytochrome P450 2D6 (Homo sapiens) (P10635 whole entry, looked up): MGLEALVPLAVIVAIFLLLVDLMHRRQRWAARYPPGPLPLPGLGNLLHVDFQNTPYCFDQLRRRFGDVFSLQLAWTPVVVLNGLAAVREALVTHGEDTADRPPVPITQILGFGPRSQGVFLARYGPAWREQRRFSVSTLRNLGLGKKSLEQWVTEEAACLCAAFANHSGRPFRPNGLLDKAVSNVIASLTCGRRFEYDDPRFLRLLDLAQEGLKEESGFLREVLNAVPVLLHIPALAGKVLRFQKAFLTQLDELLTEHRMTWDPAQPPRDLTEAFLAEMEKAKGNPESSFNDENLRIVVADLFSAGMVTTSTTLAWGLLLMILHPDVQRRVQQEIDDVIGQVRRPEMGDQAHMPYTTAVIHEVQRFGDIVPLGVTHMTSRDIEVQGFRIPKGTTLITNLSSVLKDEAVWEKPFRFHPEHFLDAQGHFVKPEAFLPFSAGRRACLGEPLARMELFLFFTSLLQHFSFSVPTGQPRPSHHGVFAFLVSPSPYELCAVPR

Structure (SMILES)	Potency	activity change, negative = inhibition [%]
NS(=O)(=O)c1ccc(Nc2nc(OCC3CCCCC3)c3[nH]cnc3n2)cc1	19 µM (active)	
COc1ccc(C=CC(=O)Nc2ccccc2C(=O)O)cc1OC		-3.33
CCNC(=O)Nc1ccc(Oc2ncnc(N)c2C=NOC)cc1Cl		13.8
COc1ccc(-c2nc3ccc(C4=NNC(=O)CC4C)cc3[nH]2)cc1 (stereo not given)		0.595
c1ccc(CNc2nc(N3CCOc4ccccc43)nc3c2CCCC3)cc1	3.01 µM (active)	
c1cc(OCCN2CCCCC2)cc(-c2n[nH]c3ccc(-c4ncn[nH]4)cc23)c1	15.1 µM (active)	
CN1CCc2c(n(Cc3ccc(C(=O)NO)cc3)c3ccccc23)C1	6.74 µM (active)	
Cc1cccc(Nc2nc(N[C@@H]3CCCC[C@H]3N)ncc2C(N)=O)c1	15.1 µM (active)	
Fc1ccc(CNc2ncnc3ccc(F)cc23)cc1	16.9 µM (active)	
Clc1ccc(C2(c3ccc(-c4cn[nH]c4)cc3)CCNCC2)cc1	3.38 µM (active)	
O=C(c1ccc(F)c(F)c1Nc1ccc(I)cc1F)N1CC(O)([C@H]2CCCCN2)C1	3.01 µM (active)	
NS(=O)(=O)c1cc(Cl)c(Cl)c(S(N)(=O)=O)c1		-2.11
CN1CCC(COc2cnc(-c3cccc(Cn4nc(-c5cccc(C#N)c5)ccc4=O)c3)nc2)CC1		-22.1
Cc1nc(C(=O)NCC(=O)O)c(O)c2ccc(Oc3ccccc3)cc12		16.7
Cc1nc2c([nH]1)CCN(C(=O)c1ccc(NC(=O)c3ccccc3-c3ccccc3)cc1)c1ccccc1-2	4.77 µM (active)	
